Among all 5,500 compounds or so, about 2,000 (36%) were called active. Roughly 18% stayed inconclusive and do not appear here. Rule as the data show it: active = normalized growth mostly below about 0.91 (no sharp cut-off); inconclusive = no clear call, values can overlap the other calls; inactive = mostly above about 0.92. The list shows a part of the results.
Test: chemical genetic growth profiling, strain panel (AID 1159580);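 also: tested at 20 µM; growth read once vehicle control cultures reached saturation at 30 °C; 1 = growth at the plate median or of vehicle wells; lower values mean less growth of the strain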
Conditions: growth OD

Measured: normalized growth

C[C@H]1C(=O)O[C@@H]2CCN3CC=C(COC(=O)[C@](C)(O)[C@]1(C)O)[C@H]23
inactive: S. cerevisiae deletion strains, locus YKL068W, hits give low values 0.992 | S. cerevisiae deletion strains, locus YKL085W, strain MDH1 (second series), hits give low values 1.04 | S. cerevisiae deletion strains, locus YKL085W, strain MDH1, hits give low values 1.04 | S. cerevisiae deletion strains, locus YKL160W, strain elf1, hits give low values 0.991 | S. cerevisiae deletion strains, locus YKL190W, strain CNB1, hits give low values 1 | S. cerevisiae deletion strains, locus YKR001C, strain vps1, hits give low values 0.986 | S. cerevisiae deletion strains, locus YKR026C, strain gcn3, hits give low values 0.986 | S. cerevisiae deletion strains, locus YKR091W, strain srl3, hits give low values 0.975 | S. cerevisiae deletion strains, locus YLL001W, strain dnm1, hits give low values 0.976 | S. cerevisiae deletion strains, locus YLL026W, hits give low values 0.99 | S. cerevisiae deletion strains, locus YLL041C, strain sdh2, hits give low values 0.993 | S. cerevisiae deletion strains, locus YLR027C, strain aat2, hits give low values 0.993 | S. cerevisiae deletion strains, locus YLR039C, strain RIC1, hits give low values 0.989 | S. cerevisiae deletion strains, locus YLR058C, strain SHM2, hits give low values 0.99 | S. cerevisiae deletion strains, locus YLR102C, strain apc9, hits give low values 0.988 | S. cerevisiae deletion strains, locus YLR113W, strain HOG1, hits give low values 1.01 | S. cerevisiae deletion strains, locus YLR221C, strain rsa3, hits give low values 1.01 | S. cerevisiae deletion strains, locus YLR258W, strain gsy2, hits give low values 0.992 | S. cerevisiae deletion strains, locus YLR262C, strain YPT6 (second series), hits give low values 0.976 | S. cerevisiae deletion strains, locus YLR262C, strain YPT6, hits give low values 1.02 | S. cerevisiae deletion strains, locus YLR268W, strain sec22, hits give low values 0.988 | S. cerevisiae deletion strains, locus YLR320W, strain mms22, hits give low values 0.997 | S. cerevisiae deletion strains, locus YLR330W, strain CHS5, hits give low values 0.992 | S. cerevisiae deletion strains, locus YLR342W, strain FKS1 (second series), hits give low values 0.976 | S. cerevisiae deletion strains, locus YLR342W, strain FKS1, hits give low values 0.997 | S. cerevisiae deletion strains, locus YLR357W, strain rsc2, hits give low values 0.979 | S. cerevisiae deletion strains, locus YLR370C, strain arc18, hits give low values 0.986 | S. cerevisiae deletion strains, locus YLR371W, strain rom2, hits give low values 0.984 | S. cerevisiae deletion strains, locus YLR384C, strain iki3, hits give low values 0.987 | S. cerevisiae deletion strains, locus YLR418C, strain cdc73, hits give low values 0.985 | S. cerevisiae deletion strains, locus YML016C, strain PPZ1, hits give low values 0.987 | S. cerevisiae deletion strains, locus YML032C, strain rad52, hits give low values 0.993 | S. cerevisiae deletion strains, locus YML120C, strain ndi1, hits give low values 0.988 | S. cerevisiae deletion strains, locus YML124C, strain tub3, hits give low values 0.987 | S. cerevisiae deletion strains, locus YMR058W, strain fet3, hits give low values 0.997 | S. cerevisiae deletion strains, locus YMR078C, strain ctf18, hits give low values 0.983 | S. cerevisiae deletion strains, locus YMR125W, strain sto1, hits give low values 0.987 | S. cerevisiae deletion strains, locus YMR129W, hits give low values 0.998 | S. cerevisiae deletion strains, locus YMR205C, strain PFK2, hits give low values 0.986 | S. cerevisiae deletion strains, locus YMR223W, strain ubp8, hits give low values 0.991 | S. cerevisiae deletion strains, locus YMR231W, strain pep5, hits give low values 0.998 | S. cerevisiae deletion strains, locus YMR263W, strain SAP30, hits give low values 1 | S. cerevisiae deletion strains, locus YMR307W, strain GAS1, hits give low values 0.983 | S. cerevisiae deletion strains, locus YNL067W, strain RPL9B, hits give low values 1.02 | S. cerevisiae deletion strains, locus YNL071W, strain lat1, hits give low values 0.991 | S. cerevisiae deletion strains, locus YNL128W, strain TEP1, hits give low values 0.98 | S. cerevisiae deletion strains, locus YNL153C, strain GIM3, hits give low values 1.02 | S. cerevisiae deletion strains, locus YNL183C, strain NPR1, hits give low values 0.969 | S. cerevisiae deletion strains, locus YNL209W, strain ssb2, hits give low values 0.994 | S. cerevisiae deletion strains, locus YNL233W, strain BNI4, hits give low values 0.995 | S. cerevisiae deletion strains, locus YNL248C, strain rpa49, hits give low values 0.995 | S. cerevisiae deletion strains, locus YNL250W, strain rad50, hits give low values 0.978 | S. cerevisiae deletion strains, locus YNL271C, strain bni1, hits give low values 0.985 | S. cerevisiae deletion strains, locus YNL298W, strain CLA4, hits give low values 0.987 | S. cerevisiae deletion strains, locus YNL307C, strain MCK1, hits give low values 0.991 | S. cerevisiae deletion strains, locus YNL322C, strain KRE1 (second series), hits give low values 0.982 | S. cerevisiae deletion strains, locus YNL322C, strain KRE1, hits give low values 0.993 | S. cerevisiae deletion strains, locus YNR049C, strain mso1, hits give low values 0.989 | S. cerevisiae deletion strains, locus YNR052C, strain pop2, hits give low values 0.987 | S. cerevisiae deletion strains, locus YOL006C, strain TOP1, hits give low values 1.03 | S. cerevisiae deletion strains, locus YOL012C, strain htz1 0.746 | S. cerevisiae deletion strains, locus YOL147C, strain pex11, hits give low values 0.997 | S. cerevisiae deletion strains, locus YOR001W, strain rrp6, hits give low values 0.995 | S. cerevisiae deletion strains, locus YOR061W, strain CKA2, hits give low values 0.989 | S. cerevisiae deletion strains, locus YOR069W, strain VPS5, hits give low values 0.984 | S. cerevisiae deletion strains, locus YOR070C, strain gyp1, hits give low values 0.994 | S. cerevisiae deletion strains, locus YOR080W, strain dia2, hits give low values 0.994 | S. cerevisiae deletion strains, locus YOR083W, strain WHI5, hits give low values 1 | S. cerevisiae deletion strains, locus YOR106W, strain vam3, hits give low values 0.998 | S. cerevisiae deletion strains, locus YOR136W, strain idh2, hits give low values 0.99 | S. cerevisiae deletion strains, locus YOR144C, strain elg1, hits give low values 0.988 | S. cerevisiae deletion strains, locus YOR184W, strain ser1, hits give low values 1.02 | S. cerevisiae deletion strains, locus YOR231W, strain MKK1, hits give low values 0.98 | S. cerevisiae deletion strains, locus YOR265W, strain rbl2, hits give low values 0.996 | S. cerevisiae deletion strains, locus YOR270C, strain vph1, hits give low values 0.967 | S. cerevisiae deletion strains, locus YOR290C, strain snf2, hits give low values 0.998 | S. cerevisiae deletion strains, locus YOR316C, strain cot1, hits give low values 0.978 | S. cerevisiae deletion strains, locus YPL051W, strain arl3, hits give low values 0.992 | S. cerevisiae deletion strains, locus YPL055C, strain LGE1, hits give low values 1.06 | S. cerevisiae deletion strains, locus YPL078C, strain atp4, hits give low values 0.993 | S. cerevisiae deletion strains, locus YPL106C, strain sse1, hits give low values 0.98 | S. cerevisiae deletion strains, locus YPL240C, strain hsp82, hits give low values 0.986 | S. cerevisiae deletion strains, locus YPL256C, strain CLN2, hits give low values 0.992 | S. cerevisiae deletion strains, locus YPR119W, strain clb2, hits give low values 0.991 | S. cerevisiae deletion strains, locus YPR141C, strain kar3, hits give low values 0.98 | S. cerevisiae deletion strains, locus YPR163C, strain tif3, hits give low values 0.986 | S. cerevisiae deletion strains, locus YPR167C, strain met16, hits give low values 0.989 | S. cerevisiae deletion strains, strain wtn01, hits give low values 0.987 | S. cerevisiae strains, strain wild type, hits give low values 0.995

Source: PubChem BioAssay AID1159580 (chemical genetic matrix, 2015)
